# Measurements taken from ChEMBL document CHEMBL3988442, “University of Dundee, Small-Polar-MMV Screening Library” (2021).
# Hit rate of the full screen: of about 85,000 compounds, about 440 (0.52%) showed an effect of 50% or more. This is one part of a sample in which strong results are shown more often than they occur.
# Test: In vitro enzyme assay to detect hydrolysis of chlorophenol red-beta-D-[…] directly proportional to the number of Toxoplasma stably expressing beta-galactosidase
# Format: functional, organism-based, Toxoplasma gondii
# Set-up: scale not given: in the data most compounds retested in dose-response had high values
SMILES,Percent Effect (50 µM) [%],Percent Effect (10 µM) [%]
CS(=O)(=O)N1CCC(CN)C1 (stereo not drawn),0.02635,–
Cc1cc(C2CCCN(CC(=O)Nc3nc4c(s3)CCC4)C2)n[nH]1 (stereo not drawn),–,56.52
O=C(NCCn1cnc(C2CCCC2)cc1=O)NCc1cccs1,–,56.76
CC(C)(CO)NCC(O)c1cccc(F)c1 (stereo not drawn),95.56,–
COc1cccc(CNCc2ccccn2)c1,10.94,–
CCC(=O)N1CCN(c2ncnc3cc4c(cc23)OCCO4)CC1,–,75.76
CCC1=NC(SCC(=O)c2ccc(Cl)cc2)c2cc(CC)sc2N1 (stereo not drawn),–,23.77
Cc1nscc1C(=O)OCCC(=O)NC(C)C,-12.79,–
CC(=O)Nc1ccc(C(C)N)cc1 (stereo not drawn),-11.91,–
O=C(Nc1cccnc1)NC1CCN(c2ccccc2OC(F)F)C1 (stereo not drawn),–,-3.215
Cc1[nH]c2ccccc2c1-c1ccnc(NC[C@H](O)CO)n1,–,15.34
O=C1CCCCN1c1ccc(S(=O)(=O)NC2CC2)cc1,98.35,–
CCN(Cc1ccncc1)c1cc(C2CCNCC2)nc(C)n1,–,30.82
O=C1CCOc2cc(O)c(F)cc21,-11.53,–
CCOc1ncccc1C(=O)N1CCCN(C)CC1,3.231,–
CC(=O)c1ccc(OCC(O)Cn2ccnc2)cc1 (stereo not drawn),57.01,–
Cn1ccnc1SCC(=O)Nc1cccnc1,-23.51,–
CSc1ccc(CN2C[C@@H]3CC[C@@](O)(c4ccc(C)cn4)[C@@H]3C2)cc1,–,14.14
CS(=O)(=O)Nc1nn(Cc2ccc(F)cc2)cc1Br,–,62.42
NC(=O)CCSc1nc2ncccn2n1,-6.184,–
CC(=O)NC(C)C(=O)Nc1ccc2ccccc2c1 (stereo not drawn),-30.81,–
NCC1CCCN(c2ncccn2)C1 (stereo not drawn),3.495,–
COc1cccc(CO)c1C,-13.36,–
Cc1cc(C(=O)NCc2ccco2)nn1C,–,56.09

SMILES,Percent Effect (50 µM) [%],Percent Effect (10 µM) [%]
CN(Cc1ccccc1)C(=O)CN1CCCC(Cn2cncn2)C1 (stereo not drawn),–,-36.27
COc1cccc(-c2noc(C3CCN(Cc4ccccc4C)C3)n2)c1.Cl (stereo not drawn),–,42.09
OCC1(Cc2ccccc2F)CCCNC1 (stereo not drawn),2.008,–
CSCCCNC(=O)Nc1ncnn1C,-6.612,–
CCNCCCNCc1ccc2c(c1)n(C)c(=O)n2C,0.7261,–
Cc1oc(-c2ccoc2)nc1CN1CCCCC1CCc1ccccc1 (stereo not drawn),–,-14.19
CCOCC(=O)N(Cc1ccc(O)c(OC)c1)C1CC1,-4.406,–
CC[C@H](N)C(=O)N(C)Cc1cccc(OC(F)(F)F)c1,4.147,–
CC(C)C(=O)N1CCN(c2ncnc3cc4c(cc23)OCCO4)CC1,–,49.63
Cc1ccc(CN2CCOC(CCO)C2)c(F)c1 (stereo not drawn),1.605,–
Cn1cc(CC(=O)Nc2ccc(I)cn2)cn1,-1.266,–
COC(=O)c1cnc(C)c(OC)c1,-7.167,–
CN(C)CC1CNCCO1 (stereo not drawn),-14.23,–
Cn1cc(CN(C(=O)c2ccc(O)c(Cl)c2)C2CC2)cn1,–,-12.14
O=C1NCCOc2ccc(Br)cc21,-18.86,–
CCNC(C)(C)C(=O)N(C)Cc1ccc(OC)c(F)c1,94.51,–
O=C1c2ccc(F)cc2C(=O)N1Cc1ccccn1,-3.473,–
c1nc(CCNc2nc(C3CC3)nc3c2CCNCC3)c[nH]1,–,13.19
CC(C)n1cc(S(=O)(=O)N2CCCCCC2)cn1,–,51.25
OC[C@@H]1CCCN1c1nccc(-c2c[nH]nc2-c2ccncc2)n1,–,-24.25
Cc1cc(C(=O)N2CCN(c3nc4c(C(C)C)cccc4s3)CC2)on1,–,83.09
OC1CN(Cc2ccc(OCc3ccccn3)cc2)C1,-10.4,–
NC[C@@H]1CC(=O)N(C2CC2)[C@H]1c1ccncc1,-2.453,–
NCCC(=O)N1CCCC1Cc1cccc(F)c1 (stereo not drawn),-2.968,–

SMILES,Percent Effect (50 µM) [%],Percent Effect (10 µM) [%]
c1ccc(-c2ncn(CCCN3CCOCC3)c2-c2ccncc2)cc1,–,36.16
Cc1cccc(CC(=O)NCC2CCCNC2)c1 (stereo not drawn),-6.216,–
CCN(CCN(C)C)C(=O)c1cn(CCN)nn1,2.797,–
NCCNc1nc2ccccc2s1,19.92,–
COc1ccccc1C(=O)N1CCN(C2CC2)C(=O)C1,-3.275,–
Cn1ccnc1CN1CCC(c2ccnc(-c3cccc(O)c3)c2)C1 (stereo not drawn),–,55.29
COCC(O)CN(C)CCn1cc(Br)cn1 (stereo not drawn),16.66,–
CCOCCC(=O)Nc1ccnn1-c1ccc(Cl)cc1,–,-1.702
Cc1cc(C(=O)NCc2c(C)nn(C)c2C)nc(N2CCOCC2)n1,–,20.1
CN(C)S(=O)(=O)CCCN1CCC2(CCCNC2=O)C1 (stereo not drawn),25.69,–
COc1ncccc1CNc1snc(Cl)c1C#N,–,29.55
CCCc1cc(C(=O)NCCC2=CCCCC2)[nH]n1,–,32.61
CCn1cc(S(=O)(=O)N2CCNCC2)c(C)n1,-15.85,–
CCn1nc(C)c2nc(C)nc(NCCc3ccccc3)c21,–,19.6
Cc1[nH]c2ccccc2c1-c1ccnc(N[C@@H](CO)C(C)C)n1,–,48.14
CCCC(O)CNS(=O)(=O)c1cc(F)cc(F)c1 (stereo not drawn),-5.662,–
O=C(c1ccc(-c2ccc(O)nc2)s1)N1CCCCC1,–,53
CCC(CNc1ncnc2oc(C)nc12)Cc1ccccc1 (stereo not drawn),–,-4.784
Cc1c(C(=O)NC(C)C)nnn1Cc1ccccc1,17.24,–
NCCOc1cccc(C(F)(F)F)n1,-9.845,–
Fc1ccc(CN2CCn3cc(Cn4cccn4)nc3C2)cc1.O=C(O)C(F)(F)F,–,6.807
Cc1nn(C)c(=O)c2nn(-c3ccc(F)cc3)c(C)c12,–,-17.45
CCn1ncnc1CN1CCC2(CCN(C)C2)CC1,28.33,–
N[C@H]1CC[C@@H](n2cc(Br)cn2)CC1,5.491,–

SMILES,Percent Effect (50 µM) [%],Percent Effect (10 µM) [%]
O=C(O)C(F)(F)F.O=C([C@@H]1CCO[C@@H]2CCN(Cc3cccs3)C[C@H]21)N1CCCCO1,–,-10.74
CCNc1ncc(C(=O)N2CCCCC2)s1,3.681,–
O=C(N1CCC(Oc2ccncc2)C1)C1(c2cccc(F)c2)CC1 (stereo not drawn),–,4.06
COc1ncccc1-c1cccc(C#N)n1,5.499,–
COc1c(C(=O)NCc2cccnc2)nnn1Cc1ccccc1,–,61.62
c1ccc(-c2cc[nH]n2)nc1,-7.989,–
CN(C)c1ncc2c(n1)CN(C1CCSCC1)C2=O,–,78.86
CCN(CC)CC(N)=O,-6.066,–
CN1C(=O)c2cccn2CC1CNC(=O)c1ccco1 (stereo not drawn),46.69,–
O=C(c1ccco1)N1CCC(N2CCCC2)CC1,-19.12,–
CCN1C[C@H]2CCN(C(=O)NC3CCCC3)CC[C@H]2S1(=O)=O,–,-4.304
CC(C)COCCC(=O)Nc1nccs1,97.25,–
OCCNCCNCc1ccc(-c2ccccc2)o1,1.266,–
OC1(C2CCCCC2)CCNCC1,0.8115,–
N#Cc1cccnc1NCC1COc2ccccc2O1 (stereo not drawn),-5.408,–
N[C@@H]1CC[C@H](C(=O)NCc2csc(N3CCCC3)n2)C1,62.86,–
CSc1ccc(CN(CCO)Cc2nccn2C)cc1,–,19.56
NC1CCN(C(=O)Nc2ccccc2)C1 (stereo not drawn),93.84,–
COc1ccc(CNC(=O)CN)cc1,-16.08,–
O=C(N[C@H]1CCCNC1)c1ccc(F)cc1F,-5.906,–
Cc1cnc(NCC(O)CN2CCCCC2)nc1 (stereo not drawn),-5.965,–
Cn1nccc1C(=O)NC1Cc2ccccc2C1,4.859,–
NCc1cccc(CN2CCCC2)c1,60.68,–
CC(=O)Nc1ncc(S(=O)(=O)Nc2ccc(F)cc2)s1,–,2.51

SMILES,Percent Effect (50 µM) [%],Percent Effect (10 µM) [%]
O=C(c1ccc(O)nc1)N1CCN(C(=O)c2ccc(F)c(F)c2)CC1,–,5.066
CCCC(=O)N(C)C1CCN(C)CC1,4.372,–
CC(C)=CCN1CCOC(Cn2nc(C)cc2C)C1 (stereo not drawn),–,97.95
COc1ccc(-c2cc(NCCO)nc(N)n2)cc1C,29.21,–
NC1CCCN(Cc2ccccc2)C1=O (stereo not drawn),3.99,–
NC(=O)CN1CC(c2nc(C3CC3)no2)C1.O=C(O)C(=O)O,–,-8.991
Cc1nnc(CNC(=O)Nc2ccc(F)cc2)o1,-6.078,–
CCn1cc(C(=O)NCc2ccc(CNC)cc2)cn1,-1.69,–
CC(N)C(=O)N(C)C1CCOCC1 (stereo not drawn),-25.47,–
COCC1CCN(C(=O)CCC2CCNCC2)CC1,-0.227,–
O=S(=O)(CCN1CCCC1)c1ccc(Cl)cc1,0.9615,–
Cc1cn2c(n1)C(CNCc1cccc3c1OCO3)CCC2 (stereo not drawn),–,1.818
COCCNC(=O)c1nnn(Cc2ccccc2)c1OC,–,38.59
Cc1ccc(C(=O)Nc2c(C(=O)N(C)C)nn(C)c2C)cc1,–,18.52
Cc1ccc(-c2cc(C(F)(F)F)nc(N3CCOCC3)n2)s1,–,-3.229
CC(C)CC(C)(N)CO (stereo not drawn),-4.909,–
COCCOCCCNC(=O)c1cn2cc(C)nc2s1,5.507,–
O=C(NCCc1ccccn1)Nc1cn[nH]c1,-7.115,–
COc1cc2cc(C(=O)NCCC(=O)O)n(C)c2c(OC)c1OC,–,74.68
CC(C(N)=O)N1CCN(C(=O)c2ccc(Br)cc2)CC1 (stereo not drawn),3.88,–
CC(=O)Nc1cn[nH]c1,-20.18,–
CCN(CC(C)(C)O)C(=O)c1nccc2ccccc12,-2.694,–
